DT40 TDP1 CPT – growth inhibition of DT40 Tdp1-/-;hTDP1 cells with camptothecin (screen for TDP1 inhibitors) | chicken DT40 Tdp1-/-;hTDP1 cells + 20 nM CPT, ATP luminescence, 48 h | Potency, µM (series often up to 46.2 µM), inactives show at the highest dose activity change, negative = growth inhibition, hits mostly inhibitors | 420,000 tested, 12% active | AID 686979; also: potency is read from the fitted curve at half-maximal effect; % is scaled to controls: 0 for no effect and ±100 for the full control effect; nearly all actives have a fitted effect of over 55% in size
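Chicken DT40 Tdp1-/- cells complemented with human TDP1, 400 cells/well, exposed to compounds plus 20 nM camptothecin for at least 48 h at 37 C; viability read as ATP content by CellTiter-Glo luminescence.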
IL-1B inflam inh – inflammasome signaling inhibition, IL-1 beta readout; 360,000 tested, 4.7% active; activity change, % at 57.5 µM; AID 743279; THP-1 LPS/ATP IL-1B secretion, AlphaLISA, 16 h; stronger effect = lower value; in the data active = activity change below about -50%; inconclusive = mostly about -30% to -49%; also: % is scaled to controls: 0 for no effect and ±100 for the full control effect
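Secreted IL-1B measured by AlphaLISA bead assay after 16 h compound exposure of THP-1 cells; compounds (final up to 57.5 uM) added 1 h before LPS (250 ng/mL) and ATP (1.25 mM) stimulation; lower signal means less secretion.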
TDP1 cell noCPT – qHTS for Inhibitors of human tyrosyl-DNA phosphodiesterase 1 (TDP1): qHTS in cells in absence of CPT; 420,000 tested, 15% active; DT40 Tdp1-/- hTDP1 cells, no CPT, ATP luminescence, 48 h; Potency, µM (series often up to 46.2 µM), for inactives: top-dose activity change, negative = growth inhibition, most hits filed as inhibitors; also: potency is read from the fitted curve at half-maximal effect; % is scaled to controls: 0 for no effect and ±100 for the full control effect; nearly all actives have a fitted effect of over 55% in size
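Stably hTDP1-transfected Tdp1-null chicken DT40 cells were treated with library compounds minus camptothecin and grown for at least 48 hr at 37 °C, after which cellular ATP was quantified by luminescence.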
DRD3 agonist – agonists of human D3 dopamine receptor | max activation, % | 410,000 tested, 0.58% active | D3R DiscoveRx beta-arrestin cells, luminescence, 90 min | AID 652048; in the data active = max activation above about 30%; also: 0% is about no effect
Target sequence (P35462 whole entry, looked up): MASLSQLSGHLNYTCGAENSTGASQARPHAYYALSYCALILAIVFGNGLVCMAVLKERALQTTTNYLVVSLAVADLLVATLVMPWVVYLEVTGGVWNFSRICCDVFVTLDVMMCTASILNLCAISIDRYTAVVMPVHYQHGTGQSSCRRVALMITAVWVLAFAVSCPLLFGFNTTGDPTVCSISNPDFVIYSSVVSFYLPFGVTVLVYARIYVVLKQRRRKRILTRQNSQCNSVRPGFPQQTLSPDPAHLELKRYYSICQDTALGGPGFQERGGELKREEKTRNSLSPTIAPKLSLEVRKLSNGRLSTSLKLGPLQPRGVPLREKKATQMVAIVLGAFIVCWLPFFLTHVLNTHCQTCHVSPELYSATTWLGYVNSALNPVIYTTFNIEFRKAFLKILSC
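Agonist-mode cell screen: cells plated at 1500/well and incubated overnight at 37 °C, then exposed to library compounds for 90 min at 37 °C. Detection reagent was added for 30–60 min at room temperature, and luminescence was read.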
ClpP mod – qHTS Assay for Activators of ClpP; purified B. subtilis ClpP, FRET peptide cleavage, 20 min; Potency, µM (top dose mostly 57.5 µM), without a hit: at the top dose activity change, negative = active; 340,000 tested, 1.9% active; AID 651965, 2013; active = well fitted falling curve with a large enough effect; inconclusive = small, poorly fitted or top-dose-only effect; inactive = no such curve, though single readings can be large or run the other way; also: potency is read from the fitted curve at half-maximal effect; the source files actives as falling curves though it sought activators and does not explain the sign; nearly all actives have a fitted effect of over 65% in size
Target sequence (P80244 whole entry, looked up): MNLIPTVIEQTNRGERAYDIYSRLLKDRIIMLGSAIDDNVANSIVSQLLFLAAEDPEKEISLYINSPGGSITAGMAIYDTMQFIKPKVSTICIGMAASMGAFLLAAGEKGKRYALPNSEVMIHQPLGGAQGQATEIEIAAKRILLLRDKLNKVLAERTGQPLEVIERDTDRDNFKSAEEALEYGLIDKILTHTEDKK
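FRET quenching reversal measured ClpP activation: 10 microg/mL B. subtilis ClpP at pH 8 with the FRET-FV decapeptide, read at 430 nm after 320 nm excitation. The 20-min minus 0-min signal was scaled between DMSO/no-enzyme wells and ADEP (5.8 microM final).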
D3 antag – blocks the human D3 dopamine receptor; D3R cells, DiscoveRx beta-arrestin luminescence, antagonist mode; stronger effect = lower value; AID 652054; 360,000 tested, 2.5% active; max response, negative = inhibition, %; in the data active = max response below about -50%; inconclusive = no clear call, values can overlap the other calls; also: % is scaled to controls: 0 for no effect and ±100 for the full control effect
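Cells plated overnight at 1500 cells/well, then exposed to library compounds with dopamine controls for 90 minutes at 37 degrees C. DiscoveRx reagent added for 30–60 minutes at room temperature; luminescence read, quantitative HTS format.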
The depositor's hits bear a star; i = inactive; u = inconclusive; x = no result shown; [ ] = dose if it differs, or a comment. An excerpt weighted towards active compounds, which were near 21% of everything screened. Unless noted, calls follow the shape of the dose curve; as a rule, active = well fitted inhibition curve with a large enough effect; inconclusive = small, poorly fitted or top-dose-only effect; inactive = flat fitted curve, though single readings scatter.

SMILES	DT40 TDP1 CPT	IL-1B inflam inh	TDP1 cell noCPT	DRD3 agonist	ClpP mod	D3 antag
N#CC(c1ccccc1)c1ccc(C(=O)c2ccc(F)cc2)cc1 (configuration not stated)	-56%	4	23µM*	-12	-4%	u
CN(C)c1ccc(/C=N/NC(=O)c2ccccc2)cc1	u	-5	u	-6	x	-8
CCCS(=O)(=O)N1CCN=C1SCc1cccnc1	-11%	26	-22%	0	x	-8
CCOc1cc(N2C(=O)CC3CS(=O)(=O)CC32)c(OCC)cc1NC(=O)c1ccccc1 (configuration not stated)	u	21	21µM*	-3	-2%	-62*
COC(CN(C)S(=O)(=O)c1cc2c3c(c1)CCC(=O)N3CCC2)OC	-6%	0	6%	-13	0%	16
COc1ccc(O)c(C(=O)c2cnc3c(c2)c(C)nn3CCO)c1	15%	26	2%	5	x	6
CNC(=S)N/N=C/c1cn(Cc2ccc(F)cc2)c2ccccc12	16µM*	-20	10µM*	3	-11%	-5
CC(=O)n1cc(/C=N/NC(N)=S)c2ccccc21	u	-15	-102%	6	x	-2
CCOC(=O)CSc1nc(C)c(C(C)=O)cc1C(N)=O	4%	-57*	-11%	-4	x	-3
CCc1ccccc1N1CC(c2nc3ccccc3n2Cc2cccc(C)c2)CC1=O (configuration not stated)	10µM*	x	13µM*	-4	0%	x
O=S(CC(O)c1ccccc1)c1ccccc1 (configuration not stated)	u	6	16µM*	0	1%	-19
S=C(NCc1cccnc1)Nc1ccc(Cl)c(Cl)c1	-19%	-58*	u	-7	-1%	-22
COc1ccc(NC(=O)C2CCN(c3cc(C)nc(-c4ccccc4)n3)CC2)cc1	u	-6	u	3	16%	u
CCCCn1c(N)c(N(CCOC)C(=O)CCN2C(=O)C3CC=CCC3C2=O)c(=O)[nH]c1=O (configuration not stated)	8%	5	-2%	6	-3%	28
CCOC(=O)c1cc(-c2ccc(OC)cc2)n(CCC(=O)NCCc2ccccc2)c1C	21µM*	x	18µM*	-12	-3%	x
CCCC(=O)Nc1sc2c(c1C#N)CCCC2	-5%	-2	u	-11	0%	48
CSc1ccc(Cn2c(C)c(C(=O)NCc3ccc(Cl)c(Cl)c3)sc2=O)cc1	u	-58*	u	0	-2%	7
CCOC(=O)c1c(NC(=O)c2cc(=O)c3ccc(C)cc3o2)sc(C)c1C	-9%	x	-2%	-7	-3%	x
CC1CCCCC1NC(=O)CCS(=O)(=O)c1ccc(Cl)cc1 (configuration not stated)	u	15	u	7	0%	10
CCc1ccccc1N(C)S(=O)(=O)c1cc(-c2cc(C)no2)ccc1OC	13µM*	22	u	-6	-2%	-18
O=S(=O)(Nc1cc(F)ccc1F)c1ccc2[nH]c3c(c2c1)CCCC3	u	x	u	-3	-3%	x
CCCCCCCCN1N=N[C@H]2[C@H]1[C@@H]1C[C@H]2N(C(=O)OC(C)(C)C)O1	u	-14	u	-27	2%	0
Cc1c(CC(=O)NCCc2ccccc2F)c(=O)oc2cc(O)c(Cl)cc12	-17%	x	-20%	6	4%	x
O=C(NCc1ccccc1)Nc1cccn(Cc2ccc(Cl)cc2)c1=O	2%	16	-10%	5	-26%	-14
CSc1scc2c1-c1nc(SCC(=O)C(C)(C)C)ncc1CC2	u	6	u	1	4%	26
SMILES	DT40 TDP1 CPT	IL-1B inflam inh	TDP1 cell noCPT	DRD3 agonist	ClpP mod	D3 antag
Fc1ccc(-c2cc(C(F)(F)F)nc(NCc3ccccc3)n2)cc1	u	x	u	-10	22µM*	x
NC[C@H]1O[C@@H](n2ccc(N)nc2=O)[C@H](O)[C@@H]1O	u	21	u	-6	-1%	5
Nc1c(C(=O)OCC(=O)Nc2cccc([N+](=O)[O-])c2)[nH]c(=O)[nH]c1=O	0%	15	-15%	-5	-19%	-24
C=CCNC(=O)CSc1nc2ccccc2c(=O)n1CCc1ccc(OC)c(OC)c1	u	-17	u	-8	-1%	-1
O=C(Nc1ccc2c(c1)OCO2)Nc1ccccc1F	9.2µM*	u	5.8µM*	2	0%	12
CC(C)c1ccc(NC(=O)CN2C(=O)COc3ccc(S(=O)(=O)N4CCCCC4)cc32)cc1	u	x	23µM*	-12	1%	x
Nc1ccccc1N=c1ssnc1Cl	u	21	u	2	4%	1
Cc1cccc(NC(=O)Nc2cccs2)c1C	26µM*	x	u	8	0%	x
O[C@H]1C[C@H](c2ccc(Cl)cc2)N(CC2CCCCC2)C[C@@H]1n1cc(C2CC2)nn1	5.8µM*	u	6.5µM*	5	0%	4
Clc1ccc2c(c1)C(C1=NCCN1)c1ccccc1CS2 (configuration not stated)	6.5µM*	-12	5.8µM*	1	-4%	6
CC(C)(C)c1nnc(NS(=O)(=O)c2ccccc2)s1	12%	x	2%	-13	x	x
Cc1cccc(C)c1Nc1c(-c2ccsc2)nc2ncccn12	15µM*	4	u	-26	1%	3
COc1ccc(C(=O)Nc2cccc(OCc3cc(=O)n4c5c(sc4n3)CCCC5)c2)cc1OC	-6%	x	u	3	-27%	x
Cc1ccc(NC(=O)c2cc3ccccc3cc2O)cc1	16µM*	-9	u	8	2%	39
Cc1nn(-c2ccccc2)c2c1N(CC(=O)N1CCN(c3ccc(Cl)cc3)CC1)C(=O)CS2	u	x	u	13	1%	x
COc1ccc(NS(=O)(=O)c2cccc(C(=O)NNC(=O)CNC(=O)c3ccc(C)cc3)c2)cc1	-11%	7	-2%	-6	1%	1

Assay outcomes deposited in PubChem BioAssay by National Center for Advancing Translational Sciences (NCATS).
